Measured values taken from PubChem BioAssay (NCI).
Where “and” joins values, the source holds several entries; their conditions need not be identical. Equal entries are not always repeated. About 83,000 compounds went through this panel and 20% of them were active in at least one assay; those are over-represented in the sample as a whole.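 Results are percent growth after 48 hours of single-concentration exposure. 100 means growth as in untreated cells, lower positive values show inhibition; negative values down to -100 show cell death.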 Unmarked numbers belong to inactive results. Calls of active or inactive are those of the source. The calls were made as follows: active = growth percent below 10; inactive = the rest.

Tests used:
Experiment in all cases: NCI-60 one-dose screen, 48 h (100 = growth as untreated, 0 = no growth, -100 = all killed)
Details in all cases: 10 µM unless noted
SR leukemia = system: SR leukemia
RPMI-8226 leukemia = system: RPMI-8226 leukemia
OVCAR-8 ovarian = system: OVCAR-8 ovarian
OVCAR-5 ovarian = system: OVCAR-5 ovarian
OVCAR-4 ovarian = system: OVCAR-4 ovarian
SK-OV-3 ovarian = system: SK-OV-3 ovarian
IGROV1 ovarian = system: IGROV1 ovarian
OVCAR-3 ovarian = system: OVCAR-3 ovarian
HS 578T breast = system: HS 578T breast
NCI/ADR-RES ovarian = system: NCI/ADR-RES ovarian
T-47D breast = system: T-47D breast
BT-549 breast = system: BT-549 breast
MDA-MB-435 melanoma = system: MDA-MB-435 melanoma
SW-620 colon = system: SW-620 colon
MCF7 breast = system: MCF7 breast
HCT-116 colon = system: HCT-116 colon
HCC-2998 colon = system: HCC-2998 colon
KM12 colon = system: KM12 colon

Structure (SMILES) | growth (SR leukemia) | growth (RPMI-8226 leukemia) | growth (OVCAR-8 ovarian) | growth (OVCAR-5 ovarian) | growth (OVCAR-4 ovarian) | growth (SK-OV-3 ovarian) | growth (IGROV1 ovarian) | growth (OVCAR-3 ovarian) | growth (HS 578T breast) | growth (NCI/ADR-RES ovarian) | growth (T-47D breast) | growth (BT-549 breast) | growth (MDA-MB-435 melanoma) | growth (SW-620 colon) | growth (MCF7 breast) | growth (HCT-116 colon) | growth (HCC-2998 colon) | growth (KM12 colon)
CCCCCCNC(=O)Oc1ccc(/C(=C(/CC)Cc2ccccc2)c2ccc(OCCCN(C)C)cc2)cc1 | -9.68% (active) | 75.2% | 83.9% | 90.5% | 81.7% | 88.2% | 68.1% | 95.3% | 86.3% | 72.2% | 54.4% | 82.8% | 87.8% | 59.6% | 22.9% | 39.8% | 24.1% | 82.4%
COc1ccc(S(=O)(=O)Nc2cc(Sc3cccc4cccnc34)c(O)c3ccccc23)cc1 | 8.57% (active) | 5.31% (active) | 9.48% (active) | 42.3% | -99.4% (active) | 50.7% | 5.99% (active) | -81.8% (active) | 47.2% | 11.1% | -30.9% (active) | 27.7% | 16.4% | -59.2% (active) | -50.5% (active) | -36.8% (active) | 38.6% | –
CCN1CCN(C(=O)[C@]23CC[C@@H](C)[C@H](C)[C@@H]2C2=CC[C@@H]4[C@@]5(C)CCC(=O)C(C)(C)[C@@H]5CC[C@@]4(C)[C@]2(C)CC3)CC1 | -13.4% (active) | -34.4% (active) | 16.5% | -3.73% (active) | 18% | 16.2% | 14.7% | 16.6% | -1.77% (active) | 9.16% (active) | 8.54% (active) | -26% (active) | 11% | -50.4% (active) | 4.77% (active) | -48.3% (active) | 0.569% (active) | –
O/N=C(/c1ccccc1)c1ccc2c3c(cccc13)CC2 | 67% and 66.6% | 75.2% and 70.4% | 87.7% | 97.7% and 95.4% | 83.9% and 77.1% | 99.3% and 97.4% | 97.8% and 98% | 99.4% and 93.3% | 94.4% and 90.2% | 92.8% and 88.6% | 85.9% and 93.8% | 84.6% and 106% | 47.3% and 37.8% | 91.2% and 84% | 85.8% and 82.6% | 83.7% and 92.1% | 101% and 97.8% | –
CCN(CC)CCCN1C(=O)c2c(c(C)c3c(oc4cc(OC)ccc43)c2C)C1=O | -4.78% (active) | 91.6% | 17% | 85% | 111% | 129% | 86.6% | 110% | 108% | 96% | 112% | 98.8% | 103% | 87.3% | -14.7% (active) | 74.3% | 98.1% | –
O=C1c2cccc3cccc(c23)C(=O)N1N1C(=O)c2cccc3c(N4CCNCC4)ccc(c23)C1=O | -6.4% (active) | 68.8% | 82.6% | 121% | 116% | 104% | 91.2% | 101% | 85.9% | 82.6% | 93.6% | 89.8% | 99.9% | 78.7% | 29% | 58.1% | 79.4% | –
CC1(C)C(N)=Nc2cc(OCCCN3Cc4ccc(OCCc5cn(CC(=O)N6CCC(CCN7CCCC7)CC6)nn5)cc4C3)c(OCC3CC3)cc21 | 115% | 88.8% | 92% | 95% | 94.6% | 105% | 101% | 114% | 97.2% | 103% | 92.3% | 100% | 102% | 109% | 89.3% | 103% | 122% | 107%
C#CCOCC1CN(C)C(=O)O1 (stereo not drawn) | 69.7% | 110% | 94.1% | 126% | 116% | 133% | 108% | 109% | 109% | 109% | 126% | 131% | 101% | 97% | 90.2% | 119% | 109% | –
